Experimental data reported in paper PMC5540273 (PLoS ONE, 2017).

Columns and labels:
Details in all cases: concentration: 1 μM, replicates: in singlicate; n = 1
[1] = tested on: T1, YANK3
T1 construct: gene STK32C

[2] = tested on: T2, YES
T2 construct: gene YES1

[3] = tested on: T3, YSK1
T3 construct: gene STK25

[4] = tested on: T4, YSK4
T4 construct: gene MAP3K19

[5] = tested on: ZAK
[6] = tested on: ZAP70
[7] = tested on: T5, p38-alpha
T5 construct: gene MAPK14

[8] = tested on: T6, p38-beta
T6 construct: gene MAPK11

[9] = tested on: p38-delta
[10] = tested on: T7, p38-gamma
T7 construct: gene MAPK12
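Further: KINOMEscan kinase panel screen.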

SMILES	%Inh [1] [%]	%Inh [2] [%]	%Inh [3] [%]	%Inh [4] [%]	%Inh [5] [%]	%Inh [6] [%]	%Inh [7] [%]	%Inh [8] [%]	%Inh [9] [%]	%Inh [10] [%]
Cc1ccc(NC(=O)c2ccnc(N3CCN(C)CC3)c2)cc1-c1ccc(C(=O)NCC2CC2)cc1 [GW775604]	0	0	19	0	0	0	32	35	10	0
Cn1ccc2ncnc(Oc3ccc(NC(=O)Nc4ccncc4)c(Cl)c3)c21	9	0	3	0	0	7	0	18	4	8
COc1ccc(Nc2nccc(N3CCC(NC(=O)Nc4cccc(C(C)=O)c4)C3)n2)cc1 (centres unmarked) [GSK1379731]	0	0	0	7	0	0	0	0	42	0
Cn1cc(-c2ccc3c(c2)CCN3C(=O)Cc2ccccc2Cl)c2c(N)ncnc21 [GSK2608885]	23	99.7	20	0	97.9	0	99.9	99.5	26	20
N#Cc1ccc(-c2cc(-c3c[nH]nc3-c3ccccn3)ccn2)cc1 [GW693028]	6	13	0	33	15	0	30	0	22	0
